PubChem BioAssay
Active and inactive are the calls of the source. Unless noted, the rule behind the calls is not given here.

Columns and labels:
[1] = anti-His antibody binders, primary screen, artefact control for SMM control protein annotation, biochemical, small-molecule microarray, 635 nm fluorescence (AID 1128); conditions: anti-His Alexa647 antibody binding, higher = more signal;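 note: score merges feature fluorescence with signal-to-noise for each printed compound spot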
[2] = tested on: Human papillomavirus type 1a E7 protein (residues 1-88); assay: HPV1a E7 small-molecule binders, primary screen, biochemical, small-molecule microarray, residues 1-88, 635 nm (AID 1129); conditions: small-molecule microarray binding, fluorescence 635 nm; higher = more signal
[3] = target: Focal adhesion kinase 1 (Homo sapiens) (UniProt Q05397); assay: small-molecule microarray binders of FAK, primary screen, biochemical, 635/667 nm fluorescence, BSA, DTT (AID 1130); conditions: PTK2 binding, 635 nm fluorescence, higher = more signal;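 note: composite of spot emission at 667 nm and signal to noise over triplicate slides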
[4] = tested on: Fibrinogen (Alexa647-labelled); assay: fibrinogen binders on compound microarrays, profiling panel, artefact control for SMM control-protein annotation, biochemical, small-molecule microarray, 635/667 nm fluorescence (AID 1131); conditions: fibrinogen-A647 binding fluorescence, higher = more signal;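 note: z-score merges 667 nm fluorescence with per-spot signal-to-noise over triplicate slides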
[5] = target: Follistatin (Homo sapiens) (UniProt P19883); assay: follistatin binders on small-molecule microarrays, primary screen, biochemical, small-molecule microarray, 635/667 nm fluorescence (AID 1132); conditions: FST binding, 635 nm fluorescence, higher = more signal
[6] = target: Fibroblast growth factor 2 (Homo sapiens) (UniProt P09038); assay: FGF2 binders on small-molecule microarrays, primary screen, biochemical, small-molecule microarray, 635/667 nm fluorescence (AID 1133); conditions: small-molecule microarray binding, FGF2, fluorescence 635/667; higher = more signal
[7] = mitochondrial membrane potential change in A549 cells, profiling panel, cell-based, JC-1 fluorescence, basal, 24 h, 100 nL (AID 1138); conditions: higher = more signal;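 note: A549 lung adenocarcinoma cells under basal conditions with no added stimulus; test concentration not given here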
Lefty1 = Lefty1 binders on small-molecule microarrays, primary screen, biochemical, small-molecule microarray, 635/667 nm fluorescence (AID 1139); conditions: small-molecule microarray binding, fluorescence 635/667; higher = more signal
[8] = tested on: wheat germ agglutinin (Triticum aestivum), Alexa647-labelled; assay: wheat germ agglutinin binders on compound microarrays, profiling panel, artefact control for SMM control-protein annotation, biochemical, small-molecule microarray, 635/667 nm fluorescence (AID 1140); conditions: WGA-A647 binding, 635 nm fluorescence, higher = more signal;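 note: score merges 667 nm feature emission with signal to noise over triplicate slides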
[9] = target: Luciferin 4-monooxygenase (Photinus pyralis) (UniProt P08659); assay: firefly luciferase enzyme inhibitors, primary screen, biochemical, luminescence, purified enzyme, 2006 set (AID 1141); conditions: SteadyGlo luminescence, 30 min, higher = more signal, called active from +8 up or from −8 down;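 note: cell-free assay with purified firefly luciferase at 100 ng per well in PBS; test concentration not given here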
[10] = tested on: Wnt5a (protein binding on small-molecule microarray); assay: Wnt5a binders on small-molecule microarray, primary screen, biophysical, 635/667 nm fluorescence (AID 1142); conditions: 635 nm fluorescence, higher = more signal;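 note: fluorescence read at 667 nm with signal to noise per printed feature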
[11] = cell viability in Huh7 cells, primary screen, cytotoxicity control for HCV replication inhibitor project, CellTiter-Glo luminescence, basal, 48 h (AID 1143); conditions: Huh7 HCV replicon, higher = more signal, called active from +8 up or from −8 down;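 note: Huh7 hepatoma cells carrying a hepatitis C replication reporter with no stimulus; test concentration not given here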
[12] = P. aeruginosa biofilm formation inhibitors, primary screen, PAO1 strain, BacTiter-Glo luminescence, LB-PBS (AID 1144); conditions: 12 h, higher = more signal
[13] = CREB reporter modulators without forskolin, primary screen, cell-based, PC12, CRE-LacZ reporter, unstimulated (AID 1145); conditions: no forskolin, luminescence, 4.5 h, higher = more signal, called active from +8 up or from −8 down
[14] = CREB reporter modulators under forskolin, primary screen, cell-based, PC12, CRE-LacZ reporter, forskolin-stimulated (AID 1146); conditions: luminescence, 4.5 h, higher = more signal, called active from +8 up or from −8 down;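 note: PC12 cells with 6xCRE LacZ reporter stimulated by forskolin 10 µM; beta-galactosidase reporter signal reflecting CREB driven transcription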
[15] = target: Streptavidin (Streptomyces avidinii) (UniProt P22629); assay: streptavidin binders on small-molecule microarray, primary screen, artefact control for SMM compound annotation, biophysical, 635/667 nm fluorescence (AID 1147); conditions: streptavidin binding, higher = more signal;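 note: signal reflects streptavidin binding to arrayed compounds as a control protein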
[16] = small-molecule binders of probe aInhba, primary screen, biochemical, small-molecule microarray, 635/667 nm fluorescence (AID 1148); conditions: higher = more signal;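 note: score merges 667nm spot fluorescence with signal-to-noise for antibody binding to printed compounds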
Torsin-1A (Homo sapiens) [17] = target: Torsin-1A (Homo sapiens) (UniProt O14656); assay: torsin A binders from cell lysate, primary screen, small-molecule microarray, wild-type, 635/667 nm (AID 1149); conditions: COS7 hTOR1A-WT lysate, 635 nm fluorescence, higher = more signal
Torsin-1A (Homo sapiens) [18] = target: Torsin-1A (Homo sapiens) (UniProt O14656); assay: small-molecule binders of mutant TOR1A in lysate, primary screen, cell lysate, small-molecule microarray, COS7 lysate, 635/667 nm fluorescence (AID 1150); conditions: COS7 hTOR1A mutant lysate, 635 nm fluorescence, higher = more signal;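 note: score pools 667 nm emission and signal to noise measuring lysate protein binding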
[19] = tested on: Sonic hedgehog protein (Shh); assay: small-molecule binders of Shh protein, primary screen, biochemical, small-molecule microarray, 635/667 nm fluorescence (AID 1151); conditions: small-molecule microarray binding, 635 nm fluorescence; higher = more signal;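 note: Shh protein binding to compounds spotted on small-molecule microarray slides; score combines spot fluorescence intensity with signal-to-noise across triplicate slides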

Chain of Streptavidin (Streptomyces avidinii) (P22629 whole entry, looked up): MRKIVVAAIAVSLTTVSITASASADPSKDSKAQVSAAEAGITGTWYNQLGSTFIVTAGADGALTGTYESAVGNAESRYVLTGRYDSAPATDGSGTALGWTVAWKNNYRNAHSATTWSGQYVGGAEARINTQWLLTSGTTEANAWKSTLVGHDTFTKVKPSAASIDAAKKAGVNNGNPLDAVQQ
Chain of Focal adhesion kinase 1 (Homo sapiens) (Q05397 whole entry, looked up): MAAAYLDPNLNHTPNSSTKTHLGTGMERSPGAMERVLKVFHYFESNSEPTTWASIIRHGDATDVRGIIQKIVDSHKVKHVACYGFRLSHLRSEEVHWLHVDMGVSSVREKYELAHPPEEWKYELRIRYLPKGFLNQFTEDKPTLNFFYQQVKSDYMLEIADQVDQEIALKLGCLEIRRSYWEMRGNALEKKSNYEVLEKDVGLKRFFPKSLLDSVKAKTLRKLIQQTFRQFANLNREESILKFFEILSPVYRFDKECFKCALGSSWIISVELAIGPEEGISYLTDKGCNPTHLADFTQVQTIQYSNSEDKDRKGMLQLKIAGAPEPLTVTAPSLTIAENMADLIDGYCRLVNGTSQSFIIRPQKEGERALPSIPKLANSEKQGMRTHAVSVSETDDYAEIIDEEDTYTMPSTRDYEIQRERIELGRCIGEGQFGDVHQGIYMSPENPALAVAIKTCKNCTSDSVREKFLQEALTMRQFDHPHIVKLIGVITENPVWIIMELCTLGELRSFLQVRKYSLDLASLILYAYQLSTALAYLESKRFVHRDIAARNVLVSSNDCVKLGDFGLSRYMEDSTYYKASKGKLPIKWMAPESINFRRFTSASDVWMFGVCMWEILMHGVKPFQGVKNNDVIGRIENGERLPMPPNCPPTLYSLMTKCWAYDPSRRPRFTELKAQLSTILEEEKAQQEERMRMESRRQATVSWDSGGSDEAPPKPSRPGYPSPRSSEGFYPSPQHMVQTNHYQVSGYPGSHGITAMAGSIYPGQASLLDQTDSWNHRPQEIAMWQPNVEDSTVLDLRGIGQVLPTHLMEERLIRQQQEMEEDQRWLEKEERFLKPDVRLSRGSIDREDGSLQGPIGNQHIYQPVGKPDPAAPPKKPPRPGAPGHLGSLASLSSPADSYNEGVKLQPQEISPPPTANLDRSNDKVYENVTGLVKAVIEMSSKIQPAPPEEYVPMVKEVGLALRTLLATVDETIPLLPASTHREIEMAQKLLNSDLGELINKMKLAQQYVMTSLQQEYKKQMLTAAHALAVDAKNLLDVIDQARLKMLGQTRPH
Chain of Luciferin 4-monooxygenase (Photinus pyralis) (P08659 whole entry, looked up): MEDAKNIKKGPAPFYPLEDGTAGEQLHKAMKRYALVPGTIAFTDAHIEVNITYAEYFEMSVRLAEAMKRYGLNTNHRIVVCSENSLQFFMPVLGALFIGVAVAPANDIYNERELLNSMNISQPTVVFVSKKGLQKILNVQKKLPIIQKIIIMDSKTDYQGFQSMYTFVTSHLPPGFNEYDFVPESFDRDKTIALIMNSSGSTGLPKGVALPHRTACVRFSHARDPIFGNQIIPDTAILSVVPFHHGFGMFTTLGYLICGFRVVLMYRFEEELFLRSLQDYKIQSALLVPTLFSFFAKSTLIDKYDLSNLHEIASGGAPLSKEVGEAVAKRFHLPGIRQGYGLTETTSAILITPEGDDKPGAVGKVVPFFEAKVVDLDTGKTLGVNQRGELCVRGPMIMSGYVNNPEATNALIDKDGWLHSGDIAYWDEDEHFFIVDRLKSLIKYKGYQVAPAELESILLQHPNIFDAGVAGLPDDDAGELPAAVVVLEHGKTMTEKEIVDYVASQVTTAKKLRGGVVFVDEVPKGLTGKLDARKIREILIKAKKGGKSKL
Chain of Follistatin (Homo sapiens) (P19883 whole entry, looked up): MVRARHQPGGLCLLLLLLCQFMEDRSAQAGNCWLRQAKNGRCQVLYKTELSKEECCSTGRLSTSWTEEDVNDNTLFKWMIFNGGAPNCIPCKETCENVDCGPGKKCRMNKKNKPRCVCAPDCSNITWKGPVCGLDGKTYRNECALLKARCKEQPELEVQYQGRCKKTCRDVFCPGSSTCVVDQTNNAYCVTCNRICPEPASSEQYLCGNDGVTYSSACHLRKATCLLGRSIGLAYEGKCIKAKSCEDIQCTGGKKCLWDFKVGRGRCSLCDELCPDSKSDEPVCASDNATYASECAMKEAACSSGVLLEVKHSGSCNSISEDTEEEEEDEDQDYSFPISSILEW
Chain of Fibroblast growth factor 2 (Homo sapiens) (P09038 whole entry, looked up): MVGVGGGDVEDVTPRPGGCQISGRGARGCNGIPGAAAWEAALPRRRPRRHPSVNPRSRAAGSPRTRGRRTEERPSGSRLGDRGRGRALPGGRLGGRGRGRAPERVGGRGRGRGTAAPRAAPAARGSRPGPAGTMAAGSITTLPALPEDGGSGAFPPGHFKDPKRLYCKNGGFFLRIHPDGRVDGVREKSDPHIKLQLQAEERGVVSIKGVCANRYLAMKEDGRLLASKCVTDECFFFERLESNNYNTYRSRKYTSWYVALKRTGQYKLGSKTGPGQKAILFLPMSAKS
Chain of Torsin-1A (Homo sapiens) (O14656 whole entry, looked up): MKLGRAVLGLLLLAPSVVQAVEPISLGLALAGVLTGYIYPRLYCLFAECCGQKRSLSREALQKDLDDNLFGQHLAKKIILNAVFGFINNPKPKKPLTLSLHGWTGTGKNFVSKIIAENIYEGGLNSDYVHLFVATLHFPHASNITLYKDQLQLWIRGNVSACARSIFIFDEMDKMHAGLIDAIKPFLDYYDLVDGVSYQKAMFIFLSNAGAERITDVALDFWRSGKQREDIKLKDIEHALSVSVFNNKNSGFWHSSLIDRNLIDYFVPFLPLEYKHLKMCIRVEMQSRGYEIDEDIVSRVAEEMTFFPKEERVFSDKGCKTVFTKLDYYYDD

SMILES	composite z-score [1]	composite z-score [2]	composite z-score [3]	composite z-score [4]	composite z-score [5]	composite z-score [6]	z-score [7]	composite z-score (Lefty1)	composite z-score [8]	z-score [9]	composite z-score [10]	z-score [11]	z-score [12]	z-score [13]	z-score [14]	composite z-score [15]	composite z-score [16]	composite z-score (Torsin-1A (Homo sapiens) [17])	composite z-score (Torsin-1A (Homo sapiens) [18])	composite z-score [19]
CO[C@H]1O[C@H](CO)[C@@H](OC(=O)Nc2ccc3c(c2)OCO3)[C@@H]2OC(=O)[C@@H](Cc3ccccc3)C/C=C/C[C@H](Cc3ccccc3)C(=O)O[C@@H]12	2.53	1.18	0.458	0.659	0.974	0.684	2.76	0.433	0.214	-1.01 (inactive)	0.465	-2.26 (inactive)	0.293 (inactive)	0.951 (inactive)	-0.601 (inactive)	0.294	0.24	-0.0548	0.266	1.32
C=CCNC(=O)[C@@H]1[C@H]2C(=O)O[C@H](c3ccccc3)[C@H](c3ccccc3)N2[C@H](c2ccccc2OCCO)[C@@]12C(=O)N(C(=O)OCCOC)c1ccc(C#CCCO)cc12	1.91	1.21	0.988	0.414	0.881	1.29	-0.549	0.711	0.971	-0.0405 (inactive)	0.304	-3.34 (inactive)	-0.976 (inactive)	-0.0768 (inactive)	-0.466 (inactive)	0.284	0.0649	0.338	1.35	1.06
CC(C)C(=C=CC[C@@H](O)c1ccc(OCCO)cc1)CCO	-0.171	-0.744	-0.397	0.114	1.26	1.25	0.451	0.607	-0.154	-0.426 (inactive)	0.224	-2.09 (inactive)	-0.635 (inactive)	-0.844 (inactive)	-1.31 (inactive)	-0.292	-0.0719	-0.0298	0.167	1.59
C=C(CCCC)C(=O)CC[C@H](OC(C)=O)c1ccccc1OCCO	0.0808	-0.167	-0.176	-0.107	1.16	0.105	-0.012	1.36	0.737	-0.722 (inactive)	0.241	-4.57 (inactive)	1.09 (inactive)	8.25 (active)	-0.195 (inactive)	-0.478	0.0902	-1.49	-0.447	1.42
COc1cc(OC)c(C(O)C2C=CC3C(=O)N(c4ccccc4)C(=O)C3N2Nc2ccccc2F)cc1Br (stereo not given)	1.31	1.25	0.823	1.01	1.34	0.0348	-0.78	0.666	0.898	-0.443 (inactive)	0.193	-0.259 (inactive)	-1.14 (inactive)	0.636 (inactive)	0.758 (inactive)	1.24	0.206	2.01	0.879	-0.2
CCCC[C@H]1OB(O)C[C@H]2C1=C(COC)C[C@H]1C(=O)C=CC(=O)[C@H]12	0.51	0.215	-0.0157	0.287	0.865	0.32	0.777	0.96	0.106	-3.03 (inactive)	0.269	-1.06 (inactive)	-0.229 (inactive)	10.7 (active)	6.12 (inactive)	-0.045	-0.0552	0.283	-0.0615	1.63
CC(C)C[C@@H]1NC(=O)C([C@@H](C)OCc2ccccc2)NC(=O)[C@@]23C(=O)N[C@@H](Cc4ccccc4)C2[C@H](C)[C@@]2(C)O[C@H]2C3/C=C/CC/C=C/CNC1=O (stereo not given in full)	0.48	0.809	0.87	-0.209	0.761	1.11	0.728	0.659	0.503	0.533 (inactive)	0.237	-4.9 (inactive)	-0.469 (inactive)	1.76 (inactive)	-1.52 (inactive)	0.264	-0.206	-0.608	0.32	1.07
CC1CC/C=C\[C@H]2OC34C=CCN(c5ccc(Cl)cc5)C(=O)[C@H]3N(CCCO)C(=O)[C@]4(C)C2C(=O)O1 (stereo not given in full)	-0.567	-0.796	-0.444	-1.67	-0.6	-1.2	0.58	-0.157	-1.34	-0.0112 (inactive)	-0.785	-0.0438 (inactive)	1.63 (inactive)	0.988 (inactive)	0.22 (inactive)	-1.02	-0.253	-2.1	-0.989	0.424
Cc1ccc(F)cc1S(=O)(=O)N[C@@H]1CCN(Cc2ccc3[nH]ccc3c2)C1	0.426	0.479	-0.105	-0.0254	1.06	0.561	0.316	0.543	0.0689	0.175 (inactive)	-0.159	-2.99 (inactive)	1.17 (inactive)	-0.147 (inactive)	0.49 (inactive)	0.874	-0.0403	0.247	0.608	0.711
COC(=O)Cn1c(C(=O)N(C)C)cc2c1C[C@H]1CN(C(=O)c3ccccc3)[C@@](Cc3ccc(OC)cc3)(C(=O)OC)[C@@H]21	0.817	0.845	0.263	0.605	0.371	-0.159	0.834	-0.351	0.86	0.923 (inactive)	1.09	-1.99 (inactive)	0.655 (inactive)	0.966 (inactive)	0.353 (inactive)	0.896	0.438	0.244	0.0985	-0.333
